An excerpt weighted towards active compounds, which were near 5.6% of everything screened.
PKM2 act = activators of human pyruvate kinase M2. P14618. purified PKM2, Kinase-Glo ATP luminescence, activation; response scale: 0% is enzyme alone, no compound. Potency, µM (doses to about 57.5 µM), usual class: activators. 0.34% of 260,000 active. AID 1631; further: nearly all actives have a fitted effect of over 55% in size
Target sequence (P14618 whole entry, looked up): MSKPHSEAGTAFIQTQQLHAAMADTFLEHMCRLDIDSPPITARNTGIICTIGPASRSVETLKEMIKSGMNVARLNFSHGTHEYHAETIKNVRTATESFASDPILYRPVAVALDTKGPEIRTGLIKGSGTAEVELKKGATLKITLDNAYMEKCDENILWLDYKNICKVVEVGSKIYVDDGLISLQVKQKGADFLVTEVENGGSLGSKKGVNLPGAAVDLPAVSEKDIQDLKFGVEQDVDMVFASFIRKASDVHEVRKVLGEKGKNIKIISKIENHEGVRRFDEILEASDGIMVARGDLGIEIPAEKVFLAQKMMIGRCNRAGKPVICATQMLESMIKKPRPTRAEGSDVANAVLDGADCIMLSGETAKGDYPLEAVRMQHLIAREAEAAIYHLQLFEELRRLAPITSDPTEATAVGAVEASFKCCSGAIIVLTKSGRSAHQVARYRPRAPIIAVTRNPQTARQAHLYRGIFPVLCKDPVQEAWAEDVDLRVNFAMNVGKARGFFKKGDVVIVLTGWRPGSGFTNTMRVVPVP
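ATP formation by purified human PK-M2, quantified via coupled luciferase luminescence after 1 h at room temperature with 0.1 mM ADP and 0.5 mM PEP final.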
Six1-Eya2 blk = Six1/Eya2 interaction inhibition. Q15475+O00167. AlphaScreen GST-Six1/His-Eya2 binding, biochemical; stronger effect = lower value. 0.56% of 360,000 active. activity change, % (no concentration beside the values); in the data active means activity change below about -65%; inconclusive means mostly about -30% to -63%
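Six1/Eya2 binding was read as AlphaScreen signal after compounds were pinned into GST-Six1 plus His-tagged Eya2 (5X stock 250/500 nM) in pH 8.0 Tris/NaCl/TCEP buffer, beads added, then incubated 1 h, 37 C, dark.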
RORgamma inh = inhibitors of mouse ROR gamma transcriptional activity; P51450; Drosophila S2 Gal4-RORgamma UAS-luciferase reporter, 20 h; Potency, µM (highest dose often 53.6 µM), most hits filed as inhibitors; 5.4% of 310,000 active; further: nearly all actives have a fitted effect of over 60% in size
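Luciferase reporter read in Schneider cells carrying Gal4-RORγ (mouse) and UAS-Photinus luciferase; cells given compound 1 h before 700 uM copper sulfate induction, then incubated 20 h at ambient temperature.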
CtBP-E1A blk = CtBP/E1A binding inhibition. AlphaScreen GST-E1A/His-CtBP binding, 1536-well; stronger effect = lower value. activity change, % (test concentration not listed). 0.49% of 340,000 active. AID 651724; in the data active means activity change below about -65%; inconclusive means mostly about -30% to -63%
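Steps: dispense buffer (Tris pH 8.0, NaCl 300 mM, TCEP 1 mM, BSA, Tween 20); add 5X protein mix (GST-E1A, His-CtBP, 125 nM each); pin 23 nL compound; 2 h at 37 °C, dark; add 5X beads (50 ug/mL); 1 h; read.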
Gal4-VP16 FLuc = inhibits Gal4-VP16 luciferase reporter, ROR gamma counter-screen. Drosophila S2 Gal4-VP16 UAS-luciferase, luminescence, 20 h. Potency, µM (doses to about 53.6 µM), most hits filed as inhibitors. 3.5% of 310,000 active;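 further: Gal4-VP16 expression switched on by copper sulfate through the metallothionein promoter; nearly all actives have a fitted effect of over 50% in size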
A number is an active result; . = inactive; ? = inconclusive; / = no result given; [ ] = dose if it differs, or a comment. Unless noted, the call rests on the fitted dose curve; in most records, active means well fitted curve in the direction sought with a large enough effect; inconclusive means small, poorly fitted or top-dose-only effect, or another doubt; inactive means no such curve, though single readings can be large; an effect the other way counts as inactive or inconclusive.

SMILES | PKM2 act | Six1-Eya2 blk | RORgamma inh | CtBP-E1A blk | Gal4-VP16 FLuc
O=c1c(O)c(-c2ccccc2)oc2cc(O)ccc12 | / | / | . | / | .
CCc1cc(C(=O)NNC(=S)NCC2CCCO2)cs1 (stereo not drawn) | . | . | 16µM | . | .
Cc1nnc(NC(=O)CSc2ccc(-c3cccnc3)nn2)s1 | 2.82µM | . | . | . | .
C=CCn1c(SCc2ccc(C(=O)O)cc2)nc2sc(C)c(C)c2c1=O | . | . | 3.98µM | . | 7.08µM
CCOC(=O)/C(=N/Nc1ccccc1)Sc1nnc(CCc2ccccc2)n1-c1ccccc1 | . | . | 4.5µM | . | 7.1µM
Cc1c(C(=O)NNC(=O)c2ccccc2O)oc2ccccc12 | / | . | / | . | /
CC(=O)N1CCC2(CCCN(c3ccccn3)C2)CC1 | / | / | . | / | .
Cn1c2ccccc2c2cc(/C=N/NC(=O)c3cc(O)cc(O)c3)ccc21 | . | ? | . | ? | .
Cc1cc(C)c2[nH]c(=O)c(CN(Cc3ccco3)C(=O)c3cccs3)cc2c1 | . | / | . | / | .
O=C(O)CCCN1C(=O)/C(=C\C(Cl)=C\c2ccccc2)SC1=S | / | . | 1.3µM | . | 1.6µM
CCSc1ccc(/C(N)=N/OC(=O)c2cccs2)cn1 | . | . | . | . | .
Cc1c(NC(=S)N/N=C/c2ccc(N(C)C)cc2)c(=O)n(-c2ccccc2)n1C | . | . | 18µM | . | ?
CC(C)COCc1ccc(O)c2ncccc12 | . | -79.4 | 0.708µM | -90.9 | 1µM
Cc1nc(Cc2nnc(SCC(=O)N3c4ccccc4NC(=O)C3(C)C)o2)cs1 | / | . | / | . | /
Cc1nc(NC(=O)CCN2C(=O)C3CC=CCC3C2=O)sc1C (stereo not drawn) | . | . | . | . | .
CCOC(=O)c1cn[nH]c1NC(=S)Nc1ccc(Cl)cc1 | . | . | 2.82µM | . | ?
CCN(CC)c1ccc(CNc2nc3ccccc3n2CCN2CCOCC2)cc1 | . | . | 11.2µM | . | .
CC1(C)CC(=O)C2=C(C1)OC(N)=C(C#N)C2c1cc2c(cc1[N+](=O)[O-])OCO2 (stereo not drawn) | . | . | . | . | .
COc1cccc(/C=C2\SC(=S)N(CCCC(=O)Nc3cc(C)on3)C2=O)c1 | . | . | 2.8µM | . | 1.4µM
Cc1ccccc1NC(=O)c1ccc(S(=O)(=O)N2CCCC2)cc1 | . | . | . | . | .
O=c1oc(CCO)cc2ccc(Br)cc12 | / | . | / | . | /
CN1CCN(C(CNC(=O)c2ccc(Br)o2)c2ccc(F)cc2)CC1 (stereo not drawn) | / | . | / | . | /
O=c1[nH]c(-c2ccccn2)nc(C(F)(F)F)c1Br | . | -75.6 | 2.24µM | -83.4 | 5.01µM
CC1CCN(C(=O)c2ccc3c(c2)C(=O)c2ccccc2-3)CC1 | / | . | / | . | /
COc1cc(/C=C2\SC(=O)N(c3cccc(Cl)c3)C2=O)cc([N+](=O)[O-])c1O | 7.9µM | ? | . | . | .
SMILES | PKM2 act | Six1-Eya2 blk | RORgamma inh | CtBP-E1A blk | Gal4-VP16 FLuc
CCN(Cc1ccccc1)c1ccc(/C=N/NC(=S)NC(C)C)cc1 | . | . | 1.3µM | . | 1.3µM
COc1ccc(/C=N/NC(=O)c2[nH]c3ccc(Br)cc3c2-c2ccccc2)cc1 | . | . | 10µM | . | 11.2µM
Cc1cccc(-n2nc3c(c2NC(=O)c2ccc(Br)o2)CSC3)c1 | . | . | 3.2µM | . | .
CCc1ccc2c(Cl)c(C(=O)N/N=C/c3c[nH]c4ccccc34)sc2c1 | . | . | 8.9µM | . | .
COC(=O)c1cccc(Oc2cccc(Cl)n2)c1 | . | . | . | / | .
O=C(CCCN1C(=O)/C(=C/c2ccccc2Cl)SC1=S)NNC(=O)c1ccc(Cl)cc1 | . | . | ? | . | ?
CNC(=O)N(O)C1N(/N=C/c2cc(Br)ccc2O)C(=S)SC1(C)C (stereo not drawn) | / | ? | 15.8µM | / | ?
CCOc1ccc(-c2noc(CCC(=O)NCCc3ccccc3)n2)cc1OC | . | . | . | -65.5 | .
O=C(CCC(=O)N1CCN(c2cccc(Cl)c2)CC1)c1cccs1 | / | . | / | . | /
O=C(Nc1ccc(S(=O)(=O)Nc2ccc(F)cc2)cc1)c1ccc(CN2CCOCC2)cc1 | . | . | ? | . | ?
O=C(CCC(=O)c1cccs1)NC(c1ccccc1)c1ccccc1 | . | . | ? | . | .
COc1cc(C(=O)O/N=C2\CCCc3c2ccc(OC)c3[N+](=O)[O-])cc(OC)c1OC | . | . | . | . | .
COc1ccccc1N1CCN(C(=O)CSc2nc(-c3ccccc3)cc(=O)[nH]2)CC1 | . | . | ? | . | .
CC1=C(C(=O)N(C)C)CC(CC(=O)NCc2cccc3ccccc23)C(=O)N1CCCN1CCCC1=O (stereo not drawn) | / | . | / | . | /
CCC(CC)c1nnc(NC(=O)c2ccc([N+](=O)[O-])cc2)s1 | . | . | .[10 µM] | . | ?
O=C1CC(Sc2nnnn2C2CCCCC2)C(=O)N1c1ccccc1 (stereo not drawn) | . | . | ? | . | 5µM
Cc1cccc(NC(=O)Cn2c(O)c(N=NC(N)=S)c3ccccc32)c1 | . | . | ? | . | ?
NCCCCCc1nnc(SCc2ccc(Cl)cc2Cl)o1 | . | . | 8.9µM | . | 5.6µM
Cc1ccc(C(=O)N(CCCN(C)C)c2nc3ccc(Cl)cc3s2)cc1C | . | . | 10µM | . | 17.8µM
N#CCc1cc2ccc3cccc4ccc(c1)c2c34 | . | . | . | / | .
COc1c(O)cc2oc(-c3ccc(O)cc3)cc(=O)c2c1O | . | . | ? | ? | ?
Cc1ccccc1N1CCN(C2CCCN(C(=O)c3noc4c3CCCC4)C2)CC1 (stereo not drawn) | . | . | . | . | .
COc1ccc(NS(=O)(=O)c2ccc(NC(=O)c3ccc(CN4CCOCC4)cc3)cc2)cc1 | . | . | 14.1µM | . | .
CCCC(=O)NC(c1ccc(Cl)cc1)c1ccc2cccnc2c1O (stereo not drawn) | . | -70 | 2.2µM | -77 | 2.8µM
CC(C)NC(=O)c1cc(-c2cccs2)nc2ccccc12 | / | . | . | / | .
SMILES | PKM2 act | Six1-Eya2 blk | RORgamma inh | CtBP-E1A blk | Gal4-VP16 FLuc
COc1cc(CNc2nccn3ccnc23)cc(OC)c1 | / | . | / | . | /
NC(=O)/C(=N\OC(=O)c1ccco1)c1nc(-c2ccc(Br)cc2)cs1 | . | ? | 4.5µM | ? | ?
O=C(N/N=C/c1cn(-c2ccccc2)nc1-c1cccs1)c1ccncc1 | . | . | 1.26µM | . | 2.24µM
O=C(NCc1ccc2c(c1)OCO2)c1ccc(S(=O)(=O)N2CCCCC2)cc1 | . | . | . | . | .
O=C(N/N=C/c1ccc[nH]1)c1sc2ccccc2c1Cl | . | . | 0.32µM | . | 0.56µM
CCCCC(=O)N(C)c1c(CC)nc2c(OCC(N)=O)cccn12 | / | . | / | . | /
CN(C)c1ccc2c(-c3ccccc3)c3ccc(=[N+](C)C)cc-3oc2c1 | / | / | ? | / | 3.2µM
CCOc1ccc(-n2c(-c3ccco3)n[nH]c2=S)cc1 | . | . | 2.8µM | . | ?

Assay outcomes deposited in PubChem BioAssay by National Center for Advancing Translational Sciences (NCATS).
